# Source: PubChem BioAssay AID463173 (ICCB-Longwood Screening Facility, Harvard Medical School, 2010)
# Among all 52,000 compounds or so, about 4,300 (8.3%) were called active. Rule as the data show it: active = survival mostly below about 52% (no sharp cut-off); inactive = mostly above about 56%. The entries come from a sample that favours actives as a whole.
# Tested on: DeltatarO mutant
# Assay: S. aureus survival, RN4220 and DeltatarO strains – OD600, teichoic acid synthesis inhibitors, primary screen (AID 463173)
# Conditions: S. aureus RN4220 wild type/DeltatarO growth, OD600, 18 h, hits give low values, screened at 18.75 µg/mL (by protocol)
row,Structure (SMILES),survival
1,CCN(C(=O)C1CCCN(c2ncnc3c2nc2n3CCCCC2)C1)c1cccc(C)c1 (stereo unspecified),75% (inactive)
2,CCOC(=O)c1cc(-c2ccccc2)n(-c2cccc(C(=O)Nc3ccc(F)c(F)c3)c2)c1C,87% (inactive)
3,CCN(CC)c1cc(C)c2cc(NC(=O)c3ccccc3OC)ccc2n1,7% (active)
4,COc1ccc(N(Cc2cccs2)C(=O)COc2ccc(C(C)C)cc2)cc1,80% (inactive)
5,Cc1ccc(C)c2sc(N3CCN(C(=O)c4ccco4)CC3)nc12,134% (inactive)
6,Cc1ccc(C)c(Oc2nc3c(c(=O)n(C)c(=O)n3C)n2Cc2ccccc2)c1,32% (active)
7,CCN(CCCNC(=O)c1cc2cc3ccc(OC)cc3nc2s1)c1cccc(C)c1,83% (inactive)
8,COc1ccc(C)cc1NC(=O)c1ccc(NS(=O)(=O)c2c(C)noc2C)cc1,83% (inactive)
9,CCOc1cccc(OCCCn2c(-c3ccc(Br)cc3)nc3ccccc3c2=O)c1,64% (inactive)
10,CC1CCC(=O)C(C2(O)C(=O)Nc3ccccc32)C1 (stereo unspecified),93% (inactive)
11,CC1CCN(S(=O)(=O)c2ccc3nc(N4CCN(c5ccccc5)CC4)ccc3c2)CC1,78% (inactive)
12,CCOc1cccc(C(=O)Nc2ccc(Cl)cn2)c1,72% (inactive)
13,CCN(CC)c1nc(-c2ccc(C(C)(C)C)cc2)nc2ccccc12,-1% (active)
14,Cc1cc(=O)n(CC(=O)Nc2ccc(Cl)c(Cl)c2)c(-n2nc(C)cc2C)n1,117% (inactive)
15,Cc1cc(-c2ccccc2)nc2cc(C(=O)Nc3ccc(Cl)c(Cl)c3)nn12,52% (inactive)
16,Cc1ccc(NC(=O)CSc2nnc(C)s2)c(C)c1,67% (inactive)
17,CCCCc1ccc(Nc2ncnc3c2cnn3-c2ccc(C)cc2)cc1,17% (active)
18,Cn1c(=O)nc2n(-c3ccc(Br)cc3)c3cccc(Cl)c3cc-2c1=O,80% (inactive)
19,CCOC(=O)c1scc(-c2ccc(C)cc2)c1S(=O)(=O)N1CCN(c2ccccc2)CC1,73% (inactive)
20,CC(C)CCOc1ccccc1Cn1c(=O)sc2ccccc21,3% (active)
21,COc1ccc(NC(=O)C(Cc2ccccc2)n2cccc2)c(OC)c1 (stereo unspecified),67% (inactive)
22,CCOC(=O)c1c(SCC(=O)Nc2nc3ccccc3s2)nc(=O)[nH]c1C,6% (active)
23,Cc1cc(C)c2oc(-c3cccc(NC(=O)c4ccc(-c5cccc([N+](=O)[O-])c5)o4)c3)nc2c1,75% (inactive)
24,Cc1ccccc1CCNC(=O)c1cc2cc(S(=O)(=O)N3CCCCC3)ccc2n1C,20% (active)
25,CCOC(=O)c1c(NC(=O)c2cc(-c3ccccc3OC)on2)sc(C)c1C,61% (inactive)
26,O=c1[nH]c(SCc2ccc(Br)cc2)nc2c1CCCC2,52% (inactive)
